Bioassay records from PubChem.
PNC inhibitor – High Content Assay for Compounds that inhibit the Assembly of the Perinucleolar Compartment; PC3M PTB-GFP, PNC prevalence imaging, 16 h; stronger effect = lower value; activity change (PNC), negative = inhibition, % at 10 µM; actives 3.1% (n = 140,000); AID 2417, 2010;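 active = readout at or below -70, meaning at least 70% loss of cells showing the perinucleolar compartment, a nuclear body marking cancer cells; inconclusive = readout between -30 and a set limit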;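 note: plate controls were DMSO wells for no effect and camptothecin positive control wells for full effect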
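Compounds are pinned in duplicate onto adhered PC3M cells stably expressing GFP-tagged PTB and incubated 16 h at 37 C. Cells are then fixed, nuclei stained with Hoechst, and PNC-positive cells counted.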
ALDH1A1 inh – qHTS Assay for Inhibitors of Aldehyde Dehydrogenase 1 (ALDH1A1) | actives 7.3% (n = 220,000) | AID 1030, 2008 | Purified ALDH1A1, NADH fluorescence, propionaldehyde substrate | Potency, µM (highest dose often 75.3 µM), for inactives: top-dose activity, negative = inhibition, usual class: inhibitors;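 note: potency is the fitted concentration of half-maximal effect; plate controls were no enzyme wells and a reference inhibitor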
Target sequence (P00352 whole entry, looked up): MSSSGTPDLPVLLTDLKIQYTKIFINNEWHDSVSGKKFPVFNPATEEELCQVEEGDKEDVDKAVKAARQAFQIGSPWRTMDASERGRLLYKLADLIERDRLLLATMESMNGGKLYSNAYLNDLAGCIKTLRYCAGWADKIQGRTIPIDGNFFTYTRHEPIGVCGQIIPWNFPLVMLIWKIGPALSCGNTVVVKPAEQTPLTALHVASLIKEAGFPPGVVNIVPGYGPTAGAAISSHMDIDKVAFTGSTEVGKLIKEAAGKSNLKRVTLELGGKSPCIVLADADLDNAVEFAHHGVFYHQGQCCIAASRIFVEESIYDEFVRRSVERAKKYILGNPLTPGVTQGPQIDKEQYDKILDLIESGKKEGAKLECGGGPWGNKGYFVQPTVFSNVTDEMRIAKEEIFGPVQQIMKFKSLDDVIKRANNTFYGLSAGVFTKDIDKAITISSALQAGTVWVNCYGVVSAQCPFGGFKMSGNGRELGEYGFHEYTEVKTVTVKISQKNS
HPGD inh – qHTS Assay for Inhibitors of HPGD (15-Hydroxyprostaglandin Dehydrogenase); 15-hydroxyprostaglandin dehydrogenase [NAD(+)] (Homo sapiens), P15428; purified HPGD, NADH fluorescence kinetic, PGE2 substrate; Potency, µM, for the others: at the top dose activity change, negative = inhibition, usual class: inhibitors; actives 4.3% (n = 150,000); AID 894, 2007; note: potency is the fitted concentration of half-maximal effect
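NADH formation kinetics: reaction with 30 uM PGE2 and 1 mM NAD+ (final), 20 nM enzyme, Tris-HCl pH 8 with Tween 20, after 15 min compound preincubation at room temperature. Fluorescence change, last versus first of five reads.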
JMJD2E inh – qHTS Assay for Inhibitors of Human Jumonji Domain Containing 2E (JMJD2E); actives 1.6% (n = 230,000); Lysine-specific demethylase 4E (Homo sapiens), B2RXH2; Potency, µM (doses to about 57.1 µM), without a hit: at the top dose activity change, negative = inhibition, actives largely listed as inhibitors; JMJD2E catalytic domain, FDH-coupled NADH fluorescence (FDH is formaldehyde dehydrogenase); AID 2147, 2009;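 note: potency is the fitted concentration of half-maximal effect; 0% = wells with enzyme and -100% = buffer wells without enzyme; nearly all actives have a fitted effect of over 50% in size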
Numbers without * were called inactive; ? = inconclusive; . = not tested or not shown; [ ] = remark or other dose. In the library only some 11% were active in any assay of this set; here they are far more common. Unless noted, calls come from the whole dose curve; as a rule, active = well fitted inhibition curve with a large enough effect (not every such curve was filed as active); inconclusive = small, poorly fitted or top-dose-only effect, or another doubt; inactive = no such curve, though single readings can be large or run the other way. Unless noted, % is set by controls: 0 for no effect and ±100 for the full control effect.

SMILES | PNC inhibitor | ALDH1A1 inh | HPGD inh | JMJD2E inh
CC(=O)Oc1ccc(C(=O)Nc2cccc(C(=O)c3ccc(C)c(C)c3)c2)cc1 | 32 | -2% | -16% | 8%
NNC(=O)c1cccc(COc2ccc3c(c2)CCC3)c1 | -7 | 6% | 20µM* | 11%
O=C(/C=C/c1cccc([N+](=O)[O-])c1)NCCSCc1ccc(Cl)cc1 | -16 | 22µM* | -26% | 6%
S=C1NCN(Cc2cccnc2)CN1c1cccc2ccccc12 | . | 2% | . | 1%
Cc1cnc(CNc2ncnc3ccc(-c4cccc(NS(C)(=O)=O)c4)cc23)cn1 | . | -3% | . | .
COc1ccc(OC)c(N=C(C)C2=C(O)COC2=O)c1 | -21 | 0% | -4% | -6%
CC1CCc2sc(NC(=O)C3CC(Cl)=CCC3C(=O)O)c(C#N)c2C1 (centres undefined) | . | -12% | . | 4%
O=C(c1cc(C2CC2)on1)N1CCN(c2ccccc2)CC1 | 10 | 28µM* | -24% | 6%
Cc1ccc(C(=N)c2ccccc2Cc2cccc3ccccc23)c2ccccc12 | . | 3%[13.5 µM] | 1% | .
CC(C)CN(C)c1nc(N)c(C(=O)N=C(N)N)nc1Cl | . | -12% | -15% | -4%
O=C(OCn1cncn1)c1ccc(Cl)cc1Cl | ? | -7% | -44% | 1%
COc1ccc(CNC(=O)CCSCc2ccccc2Cl)c(OC)c1 | 6 | ? | -24% | 1%
O=c1/c(=C/c2ccc(O)cc2)sc2nc3cc(Br)cnc3n12 | . | 20µM* | . | -3%
COc1cccc(-c2cc(C(=O)N3CCCCCC3)no2)c1 | -108* | ? | 2.5µM* | -19%
O=C(COC(=O)c1cccc2c1C(=O)c1ccccc1C2=O)NC1CCCCC1 | ? | ? | -17% | 0%
CC(=O)c1ccc(NC(=O)CN2CCN(c3ncccn3)CC2)cc1 | 18 | 8.9µM* | -5% | ?
COc1ccc(C(=O)NNC(=O)C2CCN(S(=O)(=O)c3ccc(C)cc3)CC2)cc1 | . | 0% | . | -4%
O=C(OCC(=O)N1CCc2ccccc21)C1=COCCO1 | ? | 14µM* | -12% | 6%
CC(C)(C)c1ccc(S(=O)(=O)N2CCC(CO)(CC3CCCCO3)CC2)cc1 (centres undefined) | . | 0.32µM* | . | 2%
Nc1ccccc1Nc1cc(-c2ccccc2)[nH]n1 | . | ? | . | 20µM*
O=C(O)c1cccc(S(=O)(=O)Nc2cc(Cl)ccc2Cl)c1 | . | . | . | 11%
Cc1csc(NC(=O)CSc2nc3ccccc3s2)n1 | 13 | -4% | -12% | -4%
COc1ccc(-n2nnc3c(SCc4ccccc4)ncnc32)cc1 | -15 | 13µM* | 16µM* | -22%
O=C(CC(NC(=O)C(F)(F)F)c1ccccc1)Nc1nnc(CCc2ccccc2)s1 (centres undefined) | ? | 17% | ? | -8%
Cc1cccc(Cl)c1NC[C@H](O)CN1CCN(C)CC1 | . | 1%[13.5 µM] | -4% | .
SMILES | PNC inhibitor | ALDH1A1 inh | HPGD inh | JMJD2E inh
OCc1ccc(O)c2ncccc12 | 79 | -4% | -6% | 16µM*
CC1CCc2c(cnc3ncnn23)C1 (centres undefined) | . | . | . | 9%
COc1ccc(-n2c(SCC(N)=O)nc3nc4c(cc3c2=O)COC(C)(C)C4)cc1 | 1 | 3.5µM* | -23% | -18%
CC(C)Cn1c(=S)[nH]c2ccccc2c1=O | . | ? | . | -4%
Cn1cnnc1SC1CCCCC1NS(=O)(=O)c1ccccc1 (centres undefined) | ? | 7.9µM* | -3% | -3%
COc1ccc(N2C(S)=C(C#N)C(=O)NC2c2ccc(OC)c(OC)c2)cc1 (centres undefined) | . | ? | . | -11%
CCC1=NN2C(=N)/C(=C\c3cccn3-c3cccc(Cl)c3)C(=O)N=C2S1 | . | 1.8µM* | . | ?
N#C/C(=C\c1cccc(OC(=O)c2cccs2)c1)C(N)=O | ? | -6% | 25µM* | -4%
O=C(NCc1ccco1)Nc1ccc([N+](=O)[O-])cc1 | . | -10% | . | -13%
NC(=O)CNc1n[nH]c(=S)[nH]c1=O | . | 0% | . | -12%
CCn1nc(C(=O)NNC(=O)COc2ccccc2C)c2ccccc2c1=O | -113* | 7% | -6% | -6%
Cc1ccc(NC(=O)c2ccc(CSc3nnc(C)s3)cc2)cc1 | -100* | ? | -14% | 6%
CC(C)C(=O)NNC(=O)c1cc2sccc2s1 | . | 3% | . | -22%
CCOCCCNC(=O)C(c1ccc(Cl)cc1)N(Cc1cccs1)C(=O)CNC(C)=O (centres undefined) | ? | -5% | 0% | 10%
N#C/C(=C\c1cc(O)c(O)c(O)c1)C(N)=O | . | . | . | 1µM*
CCOC(=O)c1sc(NC(=O)c2cc(-c3ccccc3)nc3ccccc23)c(C#N)c1C | 33 | 3.2µM* | 16µM* | -8%
O=S1(=O)C=C(Oc2ccc3ccccc3c2)c2ccccc21 | 31 | 10µM* | -25% | -7%
COc1ccc(NC(=O)Cc2ccc(Cl)c(Cl)c2)cn1 | . | 0% | . | -4%
Cc1ccc(C(=O)N2CCN(c3ccc(NC(=O)COc4ccccc4C)cc3)CC2)cc1 | . | ? | . | 5%
CCCNC(=O)NC(=O)CSc1nc2cc(C(=O)OC)ccc2c(=O)n1-c1ccccc1 | ? | -8% | -27% | -1%
Cc1ccc2c(c1)C1CN(C)CCC1N2C(=S)NC(=O)c1ccc(Br)cc1 (centres undefined) | . | 14µM* | . | -6%
CN(C)S(=O)(=O)Oc1cccc(C(=O)Nc2ccc(Cl)cc2)c1 | 19 | 16µM* | -17% | 1%
Clc1ccc2c(c1)-c1nnc(Br)n1-c1ccccc1S2 | -100* | -13% | 18µM* | -13%
O=C(NCC1CCCO1)C1CC(c2ccccc2Cl)=NO1 (centres undefined) | -23 | 10% | 20µM* | 8%
CCN(CC)c1ccc(NC(=O)OC)cc1 | 80 | 9% | -12% | 5%
SMILES | PNC inhibitor | ALDH1A1 inh | HPGD inh | JMJD2E inh
CCOC(=O)c1c(C)n(C)c2ccc(OCC(O)Cn3nc(C)cc3C)cc12 (centres undefined) | 32 | 3% | -7% | ?
Cc1ccc(OCC(=O)N2CC3(C)CC2CC(C)(C)C3)cc1 (centres undefined) | -100* | 5% | -13% | 11%
Cc1cccc(NC2=NCC(=O)N2Cc2cccs2)c1 | . | 0% | . | -29%
CC(=O)Nc1cc(-c2ccc(Cl)cc2)[nH]n1 | . | 5% | . | -3%
COc1cccc(/C=N/NC(=O)CNC(=O)c2ccc(S(=O)(=O)N3CCCC3)cc2)c1OC | . | ? | . | -8%
CCOC(=O)C1=C(N)OC2=C(C(=O)CC(C)(C)C2)C1c1ccc(CC)s1 (centres undefined) | . | 6% | . | -2%
